40 compounds from PubChem BioAssay (NCATS) can be followed below.

Records with an inconclusive call do not appear. A number with no mark means an inactive call. Calls of active or inactive are those of the source. Calls come from the whole dose curve; as a rule, active = well fitted inhibition curve with a large enough effect; inconclusive = small, poorly fitted or top-dose-only effect; inactive = flat fitted curve, though single readings scatter.
% is set by controls: 0 for no effect and ±100 for the full control effect; potency is the fitted concentration of half-maximal effect.

This test deals with astro (control astrocytes). Nature of the test: Drug repurposing screens with cells derived from glioblastoma tumor samples (AID 1345199). Note: nearly all actives have a fitted effect of over 40% in size. The settings on record: viability, ATP luminescence, 48 h; series mostly up to 45.9 µM; activity, negative = cell killing: at the top concentration. The procedure:
CD133+ cells were isolated from GBM patient biopsies and cultured as neurospheres. Neurospheres from four patients were used to screen the NCATS pharmaceutical collection (NPC) library of approved drugs and bioactive compounds. […] The neurospheres were incubated with drugs for 48 hours in 1536-well format, then assayed with an ATP content cell viability assay. […] These hits were cherry picked to confirm activity in the four original GBM lines screened plus three other slower growing GMB lines (unable to yield enough cells for a full primary screen). Variable activities of the confirmed primary hits in the different GBM patient lines were observed. The patient line 206 responded to the greatest number of compounds and line 923 responded to the least amount of active compounds.
`COc1ccc(C2NC(=S)N3C(c4ccc(OC)c(OC)c4)NC(=S)N23)cc1OC` (stereo not given): the “activity, negative = cell killing” value was -19.7%.
`O=S(O)CO`: the “activity, negative = cell killing” value was -6.41%.
As to `C/C=C(/CC[C@@H](C)[C@H]1CC[C@H]2C3=CC[C@H]4[C@H](C)[C@@H](O)CC[C@]4(C)[C@H]3CC[C@]12C)C(C)C`, the “activity, negative = cell killing” value is -4.53%.
Regarding `CCC(CN)CC(C)CCNCC(O)CNCC(C)CC(CC)CN` (stereo not given), the “activity, negative = cell killing” value was -4.63%.
With `Cc1c(O)cc2c(c1C)O[C@](C)(CCC[C@H](C)CCC[C@H](C)CCCC(C)C)CC2`, the “activity, negative = cell killing” value is -4.16%.
Regarding `O=S(O)CNc1ccc(S(=O)(=O)c2ccc(NCS(=O)O)cc2)cc1`, the “activity, negative = cell killing” value is -11.7%.
Turning to `C=CCNC1=C2C[C@@H](C)C[C@H](OC)[C@H](O)[C@@H](C)/C=C(\C)[C@H](OC(N)=O)[C@@H](OC)/C=C\C=C(/C)C(=O)NC(=CC1=O)C2=O`, the Potency is 1260 nM (active).
With `CCCCCCCCCCCCCCCC(=O)OC[C@@H](COP(=O)([O-])OCC[N+](C)(C)C)OC(=O)CCCCCCCCCCCCCCC`, the “activity, negative = cell killing” value is -10.4%.
Same read-out and setting: the value for `NCCCC(=O)O` was -18.8%; that for `C/C(=C(\CCOC(=O)c1ccccc1)SS/C(CCOC(=O)c1ccccc1)=C(/C)N(C=O)Cc1cnc(C)nc1N)N(C=O)Cc1cnc(C)nc1N` was -18.3%.
The same measure, in the same setting: the value for `OCC(O)COc1ccc(Cl)cc1` (stereo not given) was 10.3%.
Consider `CCN(CC)CCOC(=O)c1ccc(N)cc1Cl`, for which the “activity, negative = cell killing” value was -14.4%.
`C=C[C@]1(C)C[C@@H](OC(=O)CO)[C@]2(C)[C@H](C)CC[C@]3(CCC(=O)[C@H]32)[C@@H](C)[C@@H]1O`: the “activity, negative = cell killing” value was -8.05%.
Consider `O=P(O)(O)C(Sc1ccc(Cl)cc1)P(=O)(O)O`, for which the “activity, negative = cell killing” value is 1.18%.
Regarding `O=C(Cn1c(=O)sc2ccc(Cl)cc21)N1CCN(CCO)CC1`, the “activity, negative = cell killing” value is -8.01%.
Take `O=C(OCCO)c1ccccc1O`: the “activity, negative = cell killing” value is -2.2%.
As to `CC(C)(C)NC(=O)[C@H]1CC[C@H]2[C@@H]3CC=C4C=C(C(=O)O)CC[C@]4(C)[C@H]3CC[C@]12C`, the “activity, negative = cell killing” value is -22.2%.
As for `O=P(O)(O)OC(CO)CO`, the “activity, negative = cell killing” value is 7.56%.
In the case of `CCOC(=O)Nc1ccc2c(c1)N(C(=O)CN(C)C)c1ccccc1CC2`, the “activity, negative = cell killing” value was -23.8% [at 91.6 µM].
Take `CSCC[C@H](NC(=O)[C@H](Cc1ccc(OS(=O)(=O)O)cc1)NC(=O)[C@@H](N)CC(=O)O)C(=O)NCC(=O)N[C@@H](Cc1c[nH]c2ccccc12)C(=O)N[C@@H](CCSC)C(=O)N[C@@H](CC(=O)O)C(=O)N[C@@H](Cc1ccccc1)C(N)=O`: the Potency result is “inactive”.
Take `CCCCOC(=O)C(=O)Nc1cccc(-c2nn[nH]n2)c1`: the “activity, negative = cell killing” value was -7.81%.
Take `C=Cc1ccccc1`: the “activity, negative = cell killing” value is -4.84%.
For the compound `O=C(O)c1ccccc1[O-].O=C(O)c1ccccc1[O-].[Zn+2]`, the “activity, negative = cell killing” value was -10.1%.
As for `COc1ccc(CNCC(O)COc2ccc3[nH]c(=O)ccc3c2)cc1OC` (stereo not given), the “activity, negative = cell killing” value is -8.7%.
For `CN(C)Cc1ccccc1`, the “activity, negative = cell killing” value is -7.81%.
For the compound `CN1CCN(C2=Nc3ccccc3Cc3ccccc32)CC1`, the “activity, negative = cell killing” value was -27.5%.
With `CC(C)(C)CC(=O)OCC(=O)[C@@]12OC(C)(C)O[C@@H]1C[C@H]1[C@@H]3CCC4=CC(=O)C=C[C@]4(C)[C@@]3(F)[C@@H](O)C[C@@]12C`, the “activity, negative = cell killing” value is -21.9%.
Take `CC(C(=O)O)c1ccc(C2CCCCC2)c2ccccc12` (stereo not given): the “activity, negative = cell killing” value is -11.8%.
Still for that read-out and setting: then `CCC(=O)OCC(=O)[C@@]1(OC(=O)CC)[C@H](C)C[C@H]2[C@@H]3CCC4=CC(=O)C=C[C@]4(C)[C@@]3(F)[C@@H](O)C[C@@]21C`, with -3.88%.
Consider `COc1ccnc(CS(=O)c2nc3cc(OC(F)F)ccc3[nH]2)c1OC` (stereo not given), for which the “activity, negative = cell killing” value is -15.8%.
Regarding `CCCC1([C@H](O)C/C=C/[C@H]2[C@H](O)CC(=O)[C@@H]2CCCCCCC(=O)OC)CCC1`, the “activity, negative = cell killing” value is -18.2%.
On the same count and under the same terms, the value for `O=P(O)(O)C(O)(Cc1cnc2ccccn12)P(=O)(O)O` was -9.23%; that for `COc1ccc(C(=O)Nc2ccccc2CCC2CCCCN2C)cc1` (stereo not given) was -9.19%; that for `CC#CCC(C)[C@H](O)/C=C/[C@@H]1[C@H]2C/C(=C/CCCC(=O)O)C[C@H]2C[C@H]1O` (stereo not given in full) was -16.9%.
As to `CC(=O)O[C@H]1CC[C@@]2(C)C(=CC[C@H]3[C@@H]4CC[C@H](C(C)=O)[C@@]4(C)CC[C@@H]32)C1`, the “activity, negative = cell killing” value is -16.3%.
Same read-out and setting: then `O=C1O[C@H]2[C@H](O)[C@@H]1OC(O)[C@H]2O` (stereo not given in full), with -11.8%.
As for `CCC(C)C(C(=O)OCC[N+](C)(CC)CC)c1ccccc1` (stereo not given), the “activity, negative = cell killing” value is -0.527%.
Regarding `CS(=O)(=O)OCCCNCCCOS(C)(=O)=O`, the “activity, negative = cell killing” value was -4.37%.
As for `CCCCCCCC/C=C\CCCCCCCC(=O)OC[C@@H](O)[C@H]1OC[C@H](O)[C@H]1O`, the “activity, negative = cell killing” value was 0.289%.
On to `CC#CCC(C)[C@H](O)/C=C/[C@@H]1[C@H]2c3cccc(CCCC(=O)O)c3O[C@H]2C[C@H]1O` (stereo not given in full), for which the “activity, negative = cell killing” value was -12.1%.
